Test [1] concerns the target Chromobox protein homolog 1 (Homo sapiens) (UniProt P83916). Briefly: qHTS Validation Assay for Inhibitors of HP1-beta Chromodomain Interactions with Methylated Histone Tails (AID 488953).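 Also: loss of AlphaScreen luminescence from HP1-beta binding biotinylated H3K9me3 peptide; series mostly up to about 110 µM; % is scaled to controls: 0 for no effect and ±100 for the full control effect; nearly all actives have a fitted effect of over 50% in size.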 Summed up:
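50 nM HP1-beta + 50 nM biotin-H3(1-18)K9me3, PBS pH 7.4, 0.01% Tween-20, 30 min RT; compound added, 30 min RT; AlphaScreen beads 10 ug/mL final, 30 min dark; luminescence read.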

In test [2] the target is Methanococcus maripaludis chaperonin (MmCpn) (UniProt Q6LX38). Briefly: High-Throughput Screening for Modulators of Cytosolic Chaperonin Activity: MmCpn Primary Screen (AID 488978).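 Also: 50 nM MmCpn enzyme hydrolysing 30 µM ATP at 37 °C; 0% is about no effect.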 Summed up:
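Measures ATPase turnover of the M. maripaludis chaperonin (50 nM final) against 30 uM ATP over 10 min at 37C, with compound added 5 min beforehand at room temperature. ADP is quantified by HTRF immunodetection.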

Test [3] has as its target Thyrotropin receptor (Homo sapiens) (UniProt P16473). The test is described as follows: qHTS Assay for Antagonists of the Thyroid Stimulating Hormone Receptor (AID 488980). Also: series mostly up to about 58 µM; 0% is about no effect. The method in brief: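 Cells expressing human TSHR (HEK293) are dispensed in HBSS/HEPES containing 70 uM RO 20-1724, compound is added, then TSH at EC80 (4 nM final). Antibody in lysis buffer follows, 30 minutes at room temperature before HTRF detection.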
On the technique in general: In qHTS, concentration-response curves come from the screen itself.

For test [4], the target named is D(1A) dopamine receptor (Homo sapiens) (UniProt P21728). Briefly: HTS Assay for Allosteric Agonists of the Human D1 Dopamine Receptor: Primary Screen for Agonists (AID 488981). Also: 0% is about no effect. The method in brief:
(§1)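 Tetracycline-induced HEK293 Trex D1 cells with forced coupling to calcium, loaded with no-wash calcium dye; kinetic fluorescence read 180 s after compound addition for agonism, then a further 180 s after an EC20 dopamine challenge for potentiation.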

For test [5] the target is unchanged. The test is described as follows: HTS Assay for Allosteric Agonists of the Human D1 Dopamine Receptor: Primary Screen for Potentiators (AID 488982). Also: 0% is about no effect. Summed up:
as §1

For test [6] the target is unchanged. Briefly: HTS Assay for Allosteric Agonists of the Human D1 Dopamine Receptor: Primary Screen for Antagonists (AID 488983).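 Also: calcium flux response to an EC80 dopamine challenge measured with no-wash dye; nearly all actives have a fitted effect of over 65% in size.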 Also: potency is read from the fitted curve at half-maximal effect. Summed up: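 Cells are induced with tetracycline and incubated overnight at 30 C, then loaded with calcium dye for 30 to 90 minutes at room temperature. Compound addition is followed by a 180 s read, then an EC80 dopamine addition and another 180 s read.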

The target of test [7] is ATP-dependent 6-phosphofructokinase (Trypanosoma brucei brucei) (UniProt O15648). Briefly: qHTS Assay to Find Inhibitors of T. brucei phosphofructokinase: hit validation (AID 492961).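 Also: luminescence reports ADP formed as PFK phosphorylates fructose-6-phosphate with ATP; series mostly up to about 51 µM; % is scaled to controls: 0 for no effect and ±100 for the full control effect.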 Summed up: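 Compounds titrated; %activity normalized to 0x and 1x enzyme controls, curve-fitted. Readout: ADP-Glo luminescence after 45 min room-temperature reaction of 1.25 nM PFK, 0.1 mM ATP, 0.5 mM F6P, pH 8.0.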

A short description of test [8]: Nrf2 qHTS screen for inhibitors: Validation (AID 493153; active = well fitted inhibition curve with a large enough effect in the main read-out, with a control signal flat, not every such curve was filed as active). Particulars: Potency: luciferase luminescence; viability change: measured here: cytotoxicity max response. The method in brief: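 Luminescence from an ARE-firefly luciferase reporter in A549 cells gives Nrf2 inhibition; an earlier CellTiter-Fluor fluorescent read flags cytotoxicity. Cells in 5% FBS OPTI-MEM received compound dilution series for 18-24 h at 37°C.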

Test [9] is described as follows: qHTS for Inhibitors of Cell Surface uPA Generation: Validation Assay (AID 493164). Also: 0% is about no effect. The method in brief:
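RAW 264.7 cells (4000/well) were plated overnight, then exposed for 18 h at 37 C, 5% CO2 to compounds in a 7-point 1:5 titration (2.45 nM–38.3 uM final). Intracellular ATP was read by ATP-Lite luminescence.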

Test [10] deals with Galactokinase (Homo sapiens) (UniProt P51570). Briefly: qHTS Validation Assay for Inhibitors of Human Galactokinase (GALK) (AID 493189). Also: 0% is about no effect. The method in brief:
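Compounds were pin-transferred into ATP buffer, then GALK-galactose mix was added (final 5 nM enzyme, 100 uM galactose, 35 uM ATP). After 1 h at room temperature, remaining ATP was measured luminescently.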

Test [11] in a line: Validation screen for small molecules that induce DNA re-replication in SW480 colon adenocarcinoma cells (AID 504364). Also: 0% is about no effect. Summed up: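 250 cells/well; compound pinned in; 48 hr, 37 C, 5% CO2; Hoechst added, 40 min; nuclear fluorescence imaged, 405 ex / 500-530 em; re-replication scored as increase in high-intensity nuclei.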
Test [12] deals with Peptidyl-prolyl cis-trans isomerase NIMA-interacting 1 (Homo sapiens) (UniProt Q13526). Briefly: qHTS Validation Assay to Find Inhibitors of Pin1 (AID 504536; active = well fitted inhibition curve with a large enough effect in the polarisation, with a control signal flat, not every such curve was filed as active; the % refers to the polarisation;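 also: 0% = full Pin1 enzyme wells and -100% = no-enzyme wells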). Summed up:
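Fluorescence polarization competition: compounds (titration) displace HiFluor-488-labeled Pin1-1b peptide from Pin1 (0.3 uM final) in pH 7.5 HEPES buffer with DTT, 10 min at room temperature; %Activity normalized to no-enzyme wells, curves fitted.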

Test [13] deals with Phosphoglycerate kinase, glycosomal (Trypanosoma brucei brucei) (UniProt P07378). The test is described as follows: qHTS Validation Assay to Find Inhibitors of Phosphoglycerate Kinase (AID 504547).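 Also: control wells lack PGK and mark full inhibition.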 Summed up: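 PGK activity was coupled to GAPDH (100nM final), which generates the unstable substrate 1,3-bisphosphoglycerate in-well. Reactions ran 60 minutes at room temperature in 100mM TEA pH 7.6, 5mM MgCl2, 0.01% Tween-20, then Kinase-Glo Plus luminescence was read.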

Test [14] deals with phosphoglycerate mutase (Leishmania major) (UniProt Q4Q090). Briefly: qHTS Validation Assay to Find Inhibitors of Phosphoglycerate Mutase (AID 504548).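 Also: end-point luminescence from Kinase-GloPlus after the PGAM reaction; series mostly up to about 58 µM; % is scaled to controls: 0 for no effect and ±100 for the full control effect.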 Particulars: Potency: inhibition qHTS. Summed up: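 L. major PGAM (1.25nM final) was added to substrate buffer and pinned compound, incubated 45 minutes at room temperature, then Kinase-GloPlus added; luminescence read after 10 minutes. Buffer: 100 mM TEA pH 7.6, 5 mM MgCl2, 0.01% Tween-20.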

The target of test [15] is Ubiquitin carboxyl-terminal hydrolase 1 (Homo sapiens) (UniProt O94782). Briefly: Inhibitors of USP1/UAF1: Pilot qHTS (AID 504865). Also: nearly all actives have a fitted effect of over 35% in size. Also: potency is read from the fitted curve at half-maximal effect. Summed up:
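Kinetic fluorescence assay: 1nM USP1/UAF1, 15 min compound preincubation, then 150nM Ub-Rho; 480/540 nm.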

A short description of test [16]: qHTS for Inhibitors of ATXN expression: Validation of Cytotoxic Assay (AID 588349). Also: % is scaled to controls: 0 for no effect and ±100 for the full control effect. Summed up: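 Read-out: ATP-based luminescence (CellTiter Glo) reflecting viability of HEK293 cells after 72 hr incubation at 37 degrees C with a concentration series of each compound.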
Test [17] can be described thus: qHTS for Inhibitors of ATXN expression: Validation (AID 588378). Also: series mostly up to about 57 µM; % is scaled to controls: 0 for no effect and ±100 for the full control effect; nearly all actives have a fitted effect of over 75% in size. Summed up: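 Validation of ATXN2 expression inhibitors uses a cell-based luciferase fusion reporter in HEK293 cells, with 24 h compound exposure and paired viability (fluorescence) and reporter (luminescence) end-point reads.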
A short description of test [18]: Validation screen for small molecules that induce genotoxicity in human embryonic kidney (HEK293T) cells expressing luciferase-tagged ELG1 (AID 493106). Also: 0% is about no effect. The method in brief:
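Luminescence from an ELG1-luciferase fusion serves as the read-out, rising when genetic stress elevates ELG1 protein. HEK293T reporter cells (2,000 per well) received 23 nL compound, incubated 16 hr at 37 °C, then ONE-Glo for 30 min at room temperature.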

In test [19] the target is ATPase family AAA domain-containing protein 5 (Homo sapiens) (UniProt Q96QE3). The test is described as follows: Validation screen for small molecules that inhibit ELG1-dependent DNA repair in human embryonic kidney (HEK293T) cells expressing luciferase-tagged ELG1 (AID 493107).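 Also: cells co-treated with the DNA-damaging agent 5-fluorouridine alongside compound; series mostly up to about 46 µM; % is scaled to controls: 0 for no effect and ±100 for the full control effect; inhibitors lower the ELG1-luciferase luminescence signal; nearly all actives have a fitted effect of over 70% in size.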 The method in brief:
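Luminescence from ONE-Glo, developed 30 min at room temperature, served as read-out of ELG1-luciferase levels. Beforehand, reporter HEK293T cells received 5-fluorouridine plus test compound for 16 hr at 37 °C.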

Test [20] concerns the target Thyrotropin-releasing hormone receptor (Homo sapiens) (UniProt P34981). The test is described as follows: qHTS for Small Molecule Agonists and Allosteric Enhancers of Human TRH Receptor: Validation Screen for Agonists (AID 493127;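 active = calcium activation more than 3 SD above the typical response in the agonist read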;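 also: intracellular calcium rise by fluo-8 fluorescence before TRH EC20 addition; 0% is about no effect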). The settings on record: TRH receptor agonist cell assay; at 2 µM; stronger effect = higher value. The method in brief: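 Cells 2000/well, 10% FCS, 18 h 33.5C/5% CO2 → fluo-8 Ca dye, RT 30 min–1.5 h → FDSS baseline 10 × 1 s → compound added → 230 cycles (1 s/cycle) agonist mode. TRH controls.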

Several values for one entry are separate records, joined by “and”; a condition that tells them apart may be missing. Equal entries are not always repeated. Inconclusive results are not listed. Activity calls are given as the source filed them. Unless noted, calls follow the shape of the dose curve; as a rule, active = well fitted curve in the direction sought with a large enough effect; inconclusive = small, poorly fitted or top-dose-only effect, or another doubt; inactive = no such curve, though single readings can be large; an effect the other way counts as inactive or inconclusive.

Thyrotropin-releasing hormone receptor (Homo sapiens), sequence (P34981 whole entry, looked up): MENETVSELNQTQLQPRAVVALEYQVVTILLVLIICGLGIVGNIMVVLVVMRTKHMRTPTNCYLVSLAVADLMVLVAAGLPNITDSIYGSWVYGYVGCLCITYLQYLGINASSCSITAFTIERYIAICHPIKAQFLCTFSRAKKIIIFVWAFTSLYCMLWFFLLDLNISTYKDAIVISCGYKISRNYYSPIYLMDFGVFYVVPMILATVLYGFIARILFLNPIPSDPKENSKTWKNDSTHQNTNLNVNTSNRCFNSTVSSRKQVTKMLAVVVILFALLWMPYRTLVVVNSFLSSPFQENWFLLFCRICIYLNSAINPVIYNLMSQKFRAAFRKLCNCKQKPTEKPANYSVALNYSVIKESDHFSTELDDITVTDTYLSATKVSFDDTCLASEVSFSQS
Chromobox protein homolog 1 (Homo sapiens), sequence (P83916 whole entry, looked up): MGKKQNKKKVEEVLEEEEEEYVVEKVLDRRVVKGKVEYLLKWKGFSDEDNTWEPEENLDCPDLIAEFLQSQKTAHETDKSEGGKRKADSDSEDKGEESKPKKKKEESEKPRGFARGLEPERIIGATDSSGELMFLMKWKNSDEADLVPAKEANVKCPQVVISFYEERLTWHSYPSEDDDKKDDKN
phosphoglycerate mutase (Leishmania major), sequence (Q4Q090 1-553): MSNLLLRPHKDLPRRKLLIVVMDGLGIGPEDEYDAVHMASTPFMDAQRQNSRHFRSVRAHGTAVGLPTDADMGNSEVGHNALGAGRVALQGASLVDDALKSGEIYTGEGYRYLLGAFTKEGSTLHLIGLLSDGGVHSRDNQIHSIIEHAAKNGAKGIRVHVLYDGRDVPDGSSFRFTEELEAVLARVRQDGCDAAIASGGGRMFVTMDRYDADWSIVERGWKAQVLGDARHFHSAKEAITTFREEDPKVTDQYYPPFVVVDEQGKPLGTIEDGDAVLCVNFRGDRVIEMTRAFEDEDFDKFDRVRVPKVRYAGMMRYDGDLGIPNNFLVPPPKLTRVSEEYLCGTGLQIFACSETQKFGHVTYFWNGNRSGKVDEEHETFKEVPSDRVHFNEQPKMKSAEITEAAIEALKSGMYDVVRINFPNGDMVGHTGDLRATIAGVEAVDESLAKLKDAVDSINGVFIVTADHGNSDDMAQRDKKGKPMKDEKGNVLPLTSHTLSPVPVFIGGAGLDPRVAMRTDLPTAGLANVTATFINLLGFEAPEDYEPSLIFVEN
D(1A) dopamine receptor (Homo sapiens), sequence (P21728 whole entry, looked up): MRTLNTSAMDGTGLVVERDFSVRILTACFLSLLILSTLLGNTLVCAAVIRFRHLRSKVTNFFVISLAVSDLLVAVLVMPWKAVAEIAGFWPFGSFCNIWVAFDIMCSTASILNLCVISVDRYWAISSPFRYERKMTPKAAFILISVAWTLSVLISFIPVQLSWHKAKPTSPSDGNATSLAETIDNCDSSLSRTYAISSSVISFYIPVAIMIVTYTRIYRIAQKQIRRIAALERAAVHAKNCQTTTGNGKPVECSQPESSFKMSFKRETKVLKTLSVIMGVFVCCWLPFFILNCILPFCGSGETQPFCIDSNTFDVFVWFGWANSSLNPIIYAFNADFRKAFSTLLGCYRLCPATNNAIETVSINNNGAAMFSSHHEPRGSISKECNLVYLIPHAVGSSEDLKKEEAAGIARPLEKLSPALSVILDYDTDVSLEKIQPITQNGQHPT
Galactokinase (Homo sapiens), sequence (P51570 whole entry, looked up): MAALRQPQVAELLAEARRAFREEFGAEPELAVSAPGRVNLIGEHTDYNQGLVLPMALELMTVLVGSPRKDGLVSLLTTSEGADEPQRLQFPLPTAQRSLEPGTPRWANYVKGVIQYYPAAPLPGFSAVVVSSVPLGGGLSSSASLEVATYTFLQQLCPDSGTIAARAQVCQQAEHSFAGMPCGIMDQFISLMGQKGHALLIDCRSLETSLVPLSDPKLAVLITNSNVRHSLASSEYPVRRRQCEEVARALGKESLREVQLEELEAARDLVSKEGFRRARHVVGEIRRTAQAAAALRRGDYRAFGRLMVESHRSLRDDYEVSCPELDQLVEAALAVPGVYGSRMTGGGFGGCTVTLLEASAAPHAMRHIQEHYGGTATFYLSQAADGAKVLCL
Phosphoglycerate kinase, glycosomal (Trypanosoma brucei brucei), sequence (P07378 whole entry, looked up): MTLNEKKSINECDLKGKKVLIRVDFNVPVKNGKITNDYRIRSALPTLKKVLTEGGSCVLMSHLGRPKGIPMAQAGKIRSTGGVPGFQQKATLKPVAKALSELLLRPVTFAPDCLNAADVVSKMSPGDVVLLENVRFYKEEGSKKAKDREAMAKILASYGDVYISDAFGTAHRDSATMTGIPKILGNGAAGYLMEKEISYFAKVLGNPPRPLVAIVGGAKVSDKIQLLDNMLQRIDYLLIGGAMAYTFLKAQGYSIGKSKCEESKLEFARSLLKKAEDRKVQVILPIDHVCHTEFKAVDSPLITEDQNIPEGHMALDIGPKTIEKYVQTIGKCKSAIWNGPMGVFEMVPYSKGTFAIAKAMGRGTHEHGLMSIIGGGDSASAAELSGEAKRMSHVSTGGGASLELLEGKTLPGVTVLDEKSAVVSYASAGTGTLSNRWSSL
Ubiquitin carboxyl-terminal hydrolase 1 (Homo sapiens), sequence (O94782 whole entry, looked up): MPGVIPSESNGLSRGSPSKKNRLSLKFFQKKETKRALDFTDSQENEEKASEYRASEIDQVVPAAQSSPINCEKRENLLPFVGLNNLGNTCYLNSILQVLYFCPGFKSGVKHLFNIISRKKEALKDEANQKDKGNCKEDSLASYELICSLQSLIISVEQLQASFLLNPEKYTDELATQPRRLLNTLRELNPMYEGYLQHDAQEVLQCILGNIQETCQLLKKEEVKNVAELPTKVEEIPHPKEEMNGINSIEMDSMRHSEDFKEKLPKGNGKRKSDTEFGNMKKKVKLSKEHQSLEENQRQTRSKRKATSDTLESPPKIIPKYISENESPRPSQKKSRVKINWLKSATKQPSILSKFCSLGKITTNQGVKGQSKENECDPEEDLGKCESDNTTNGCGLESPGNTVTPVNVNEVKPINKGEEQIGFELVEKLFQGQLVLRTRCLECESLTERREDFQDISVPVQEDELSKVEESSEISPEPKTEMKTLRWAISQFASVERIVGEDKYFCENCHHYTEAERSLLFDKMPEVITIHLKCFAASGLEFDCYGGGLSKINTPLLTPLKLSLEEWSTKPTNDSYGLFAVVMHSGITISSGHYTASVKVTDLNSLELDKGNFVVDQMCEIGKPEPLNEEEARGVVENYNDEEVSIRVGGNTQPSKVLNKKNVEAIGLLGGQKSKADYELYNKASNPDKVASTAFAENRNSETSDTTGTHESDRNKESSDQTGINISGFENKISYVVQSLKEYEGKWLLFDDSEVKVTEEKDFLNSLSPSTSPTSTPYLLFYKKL
Methanococcus maripaludis chaperonin (MmCpn), sequence (Q6LX38 1-543): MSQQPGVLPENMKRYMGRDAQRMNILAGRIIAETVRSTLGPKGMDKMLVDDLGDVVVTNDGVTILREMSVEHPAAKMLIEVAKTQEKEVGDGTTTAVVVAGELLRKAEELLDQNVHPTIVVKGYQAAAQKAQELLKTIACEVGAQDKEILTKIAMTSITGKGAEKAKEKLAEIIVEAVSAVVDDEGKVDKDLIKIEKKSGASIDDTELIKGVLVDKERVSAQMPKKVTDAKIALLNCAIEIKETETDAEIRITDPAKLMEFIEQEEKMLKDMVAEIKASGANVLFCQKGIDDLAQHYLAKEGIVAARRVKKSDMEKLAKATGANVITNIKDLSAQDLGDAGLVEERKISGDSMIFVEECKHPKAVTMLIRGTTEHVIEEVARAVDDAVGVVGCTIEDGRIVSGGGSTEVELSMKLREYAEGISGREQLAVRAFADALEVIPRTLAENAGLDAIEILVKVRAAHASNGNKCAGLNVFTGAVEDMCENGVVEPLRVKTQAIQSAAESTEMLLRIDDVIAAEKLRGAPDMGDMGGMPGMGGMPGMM
Peptidyl-prolyl cis-trans isomerase NIMA-interacting 1 (Homo sapiens), sequence (Q13526 whole entry, looked up): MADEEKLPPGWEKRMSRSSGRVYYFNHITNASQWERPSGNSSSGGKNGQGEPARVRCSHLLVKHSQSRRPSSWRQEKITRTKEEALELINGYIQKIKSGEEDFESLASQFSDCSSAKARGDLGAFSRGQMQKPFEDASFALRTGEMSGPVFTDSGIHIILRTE
Thyrotropin receptor (Homo sapiens), sequence (P16473 whole entry, looked up): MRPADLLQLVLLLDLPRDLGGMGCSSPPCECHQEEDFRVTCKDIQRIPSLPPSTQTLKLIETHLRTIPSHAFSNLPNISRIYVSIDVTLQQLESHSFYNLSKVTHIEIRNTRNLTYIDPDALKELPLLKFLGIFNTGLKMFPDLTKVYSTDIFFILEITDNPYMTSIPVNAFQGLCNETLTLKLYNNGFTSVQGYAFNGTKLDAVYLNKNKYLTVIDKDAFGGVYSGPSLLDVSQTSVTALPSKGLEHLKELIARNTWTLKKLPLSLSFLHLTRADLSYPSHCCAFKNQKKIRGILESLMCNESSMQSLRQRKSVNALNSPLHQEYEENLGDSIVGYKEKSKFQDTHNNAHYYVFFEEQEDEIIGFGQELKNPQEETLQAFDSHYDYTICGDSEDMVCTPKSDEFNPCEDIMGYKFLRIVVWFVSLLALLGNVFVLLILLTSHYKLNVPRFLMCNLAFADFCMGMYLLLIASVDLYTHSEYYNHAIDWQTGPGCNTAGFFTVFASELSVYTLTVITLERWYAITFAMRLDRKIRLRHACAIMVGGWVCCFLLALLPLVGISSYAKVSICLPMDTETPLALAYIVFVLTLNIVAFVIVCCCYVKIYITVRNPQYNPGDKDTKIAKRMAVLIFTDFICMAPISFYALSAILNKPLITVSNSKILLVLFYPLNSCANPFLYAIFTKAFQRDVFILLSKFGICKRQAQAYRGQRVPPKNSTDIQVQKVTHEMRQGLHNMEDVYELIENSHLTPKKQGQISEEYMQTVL

In the case of `NNc1nncc2ccccc12`, the Potency entry in test [1], in test [5], in [6], in test [8], in [11] and in [13] was “inactive” each time. The Potency entry in test [14], in [15] and in [17] was “inactive” throughout. The call in test [2], in [3], in test [4], in [7], in test [9] and in test [10] was inactive. Besides, the result in test [12] and in test [16] was inactive. For the same compound, the viability change in test [8] was -2.74%.
As for `O=C(O)c1cccnc1Nc1cccc(C(F)(F)F)c1`, the Potency entry in [1], in [5], in [6], in test [18], in test [11] and in test [13] was “inactive” throughout. The Potency entry in test [14], in test [15] and in [17] was “inactive” each time. In addition, the compound was called inactive in [2], in test [4], in test [19], in test [9], in test [10] and in test [12]. In addition, the compound was called inactive in test [16]. Besides, the activation in test [20] was 1.5% (inactive).
As to `CC(C)c1ccc2c(c1)c(SC(C)(C)C)c(CC(C)(C)C(=O)O)n2Cc1ccc(Cl)cc1`, the Potency entry in test [1], in [5], in test [6], in test [18], in test [11] and in test [13] was “inactive” in each case. Further, in [14], the Potency entry was “inactive”. Further, the outcome in test [2], in test [3], in test [4], in test [19], in test [9] and in test [10] was inactive. The result in [12] was inactive. The activation in [20] was 1.38% (inactive). Also, the Potency in [15] was 25.1 µM (active) and 50.1 µM (active).
Consider `C[C@@H](N)C1CCC(C(=O)Nc2ccncc2)CC1` (some centres undefined), for which the Potency result in [1], in test [5], in [6], in test [18], in test [8] and in test [11] was “inactive” each time. For the same compound, the Potency result in test [13], in test [14], in test [15] and in test [17] was “inactive” throughout. In addition, the outcome in test [2], in test [3], in test [4], in test [9], in test [10] and in test [12] was inactive. For the same compound, in test [16], the outcome was inactive. The activation in test [20] was 1.06% (inactive). Besides, the viability change in [8] was found to be 2.27%.
Regarding `CC1(C)C(=O)N(CCN2CCC(C(=O)c3ccc(F)cc3)CC2)c2ccccc21`, the result in [2], in test [3], in test [4], in [9], in test [10] and in [12] was inactive. Further, the Potency result in [5], in test [18], in test [11], in test [13], in test [14] and in test [15] was “inactive” in each case. Further, in [6], the Potency was 4.47 µM (active). The activation in test [20] is 3.12% (inactive).

(Values after PubChem BioAssay (NCATS).)
